Screening data as filed in PubChem BioAssay.
Sampled rows, rich in hits. Any-hit rate of the full collection: about 2.4%.
Pol kappa inh – qHTS for Inhibitors of Polymerase Kappa. DNA polymerase kappa (Homo sapiens), Q9UBT6. purified Pol kappa, fluorescent DNA synthesis assay, 10 min. Potency, µM (highest dose often 107 µM), without a hit: at the highest dose activity, negative = inhibition, hits mostly inhibitors. 400,000 tested, 0.53% active; note: % is set by controls: 0 for no effect and ±100 for the full control effect
Target sequence (Q9UBT6 whole entry, looked up): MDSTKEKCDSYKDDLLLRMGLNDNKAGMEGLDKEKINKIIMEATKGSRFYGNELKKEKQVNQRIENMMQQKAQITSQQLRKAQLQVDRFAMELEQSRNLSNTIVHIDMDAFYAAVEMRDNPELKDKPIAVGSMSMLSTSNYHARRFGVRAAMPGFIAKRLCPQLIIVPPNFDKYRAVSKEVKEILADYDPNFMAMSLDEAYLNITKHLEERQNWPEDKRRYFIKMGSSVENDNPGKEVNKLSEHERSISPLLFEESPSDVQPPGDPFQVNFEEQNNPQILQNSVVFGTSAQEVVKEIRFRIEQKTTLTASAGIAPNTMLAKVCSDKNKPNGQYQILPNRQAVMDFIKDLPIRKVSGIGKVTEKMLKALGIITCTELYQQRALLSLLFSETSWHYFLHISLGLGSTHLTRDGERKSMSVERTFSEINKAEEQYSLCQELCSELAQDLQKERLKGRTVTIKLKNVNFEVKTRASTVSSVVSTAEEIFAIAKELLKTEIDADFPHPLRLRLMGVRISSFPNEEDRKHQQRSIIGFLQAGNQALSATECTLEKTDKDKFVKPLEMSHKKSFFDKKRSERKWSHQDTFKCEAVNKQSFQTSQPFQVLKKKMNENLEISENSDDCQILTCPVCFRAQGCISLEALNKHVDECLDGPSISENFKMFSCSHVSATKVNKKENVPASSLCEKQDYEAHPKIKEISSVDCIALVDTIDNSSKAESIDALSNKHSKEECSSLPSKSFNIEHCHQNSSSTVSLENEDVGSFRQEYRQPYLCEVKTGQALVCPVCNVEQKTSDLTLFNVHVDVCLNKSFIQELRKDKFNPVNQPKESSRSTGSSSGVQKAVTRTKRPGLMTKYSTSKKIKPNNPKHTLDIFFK
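Inhibition of 10 nM Pol kappa is measured by a fluorescent read-out at 0 and 10 min following addition of 50 nM substrate (final), with a 15-min room-temperature compound preincubation.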
Pol beta inh – qHTS Assay for Inhibitors of DNA Polymerase Beta | P06746 | Pol beta primer extension/strand displacement, fluorescence kinetic | Potency, µM (series often up to 114 µM), for the others: top-dose activity change, negative = inhibition, usual class: inhibitors | 340,000 tested, 1.3% active | AID 485314, 2010; note: % is set by controls: 0 for no effect and ±100 for the full control effect
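Pol beta (10 nM) and compounds were preincubated 15 min at room temperature, then 50 nM substrate (final) started primer extension/strand displacement. Reads were taken at 0 and 10 min; concentration-response data were fitted to a four-parameter Hill equation.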
WRN inhibitor – qHTS for Inhibitors of WRN Helicase | 360,000 tested, 0.46% active | Bifunctional 3'-5' exonuclease/ATP-dependent helicase WRN (Homo sapiens), Q14191 | WRN helicase unwinding, fluorescent forked duplex, kinetic | Potency, µM (highest dose often 114 µM), without a hit: at the top dose activity change, negative = inhibition, usual class: inhibitors; note: % is set by controls: 0 for no effect and ±100 for the full control effect; nearly all actives have a fitted effect of over 55% in size
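Fluorescence dequenching readout, ex 525 nm/em 598 nm, kinetic mode: forked duplex DNA (100 nM final) with adjacent fluorophore and quencher unwound by WRN (20 nM final) with 2 mM ATP. Compound preincubation 15 min, room temperature.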
POLI inh – qHTS for Inhibitors of Polymerase Iota | Potency, µM (highest dose often 115 µM), inactives show at the top dose activity, negative = inhibition, actives largely listed as inhibitors | 390,000 tested, 1% active | Pol iota fluorescent replication assay, 10 min | DNA polymerase iota (Homo sapiens), Q9UNA4
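Fluorescent replication assay read twice, at 0 min and 10 min after adding 50 nM (final) substrate. Enzyme (10 nM) and compounds were first incubated 15 min at room temperature; enzyme-free buffer wells were negative controls.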
FEN1 inhibitor – qHTS Assay for the Inhibitors of Human Flap endonuclease 1 (FEN1) | Recombinant FEN1 flap cleavage, fluorescence, 15 min | Potency, µM (highest dose often 114 µM), for the others: top-dose activity change, negative = inhibition, usual class: inhibitors | 390,000 tested, 0.35% active; note: % is set by controls: 0 for no effect and ±100 for the full control effect; nearly all actives have a fitted effect of over 65% in size
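Compounds are tested as a concentration series against 10 nM FEN1; after a 15 min room-temperature preincubation, 50 nM substrate starts cleavage, with plate reads at 0 and 15 min. Normalized responses are fitted by a Hill equation.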
Pol eta inh – qHTS for Inhibitors of Polymerase Eta | AID 588591, 2011 | Potency, µM (highest dose often 114 µM), for inactives: at the highest dose activity change, negative = inhibition, most hits filed as inhibitors | recombinant Pol eta, fluorescent DNA replication assay | DNA polymerase eta (Homo sapiens), Q9Y253 | 390,000 tested, 1.2% active; note: % is set by controls: 0 for no effect and ±100 for the full control effect
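Pol eta (10 nM) was preincubated with compounds for 15 min at room temperature, after which fluorescent replication substrate (50 nM final) was added to start the reaction. Fluorescence was read kinetically at 0 and 10 min.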
* = called active by the depositor; ? = inconclusive; nt = not tested or not shown; [ ] = dose if it differs, or a comment. Calls come from the whole dose curve; as a rule, active = well fitted curve in the direction sought with a large enough effect; inconclusive = small, poorly fitted or top-dose-only effect, or another doubt; inactive = no such curve, though single readings can be large; an effect the other way counts as inactive or inconclusive. Potency is the fitted concentration of half-maximal effect.

SMILES	Pol kappa inh	Pol beta inh	WRN inhibitor	POLI inh	FEN1 inhibitor	Pol eta inh
COC/C=C/C1=CC2=CC(=O)C(C)(OC(=O)c3cnc4ccccc4n3)C(=O)C2=CN1C1CCCCC1 (configuration not stated)	nt	-18%	nt	nt	nt	nt
Cc1ccc(C2C(C#N)=C(N)N(c3cccnc3)C3=C2C(=O)CCC3)s1 (configuration not stated)	-2%[60.1 µM]	?	-7%[11.6 µM]	?	-2%	56µM*
CCOC(=O)CN1C(=O)S/C(=C/c2ccc(N3CCCCC3)o2)C1=O	0%	46%	-1%	13%	2%	-22%
Cc1ccccc1NC(=O)CSc1nc(-c2cccs2)nc2cc(=O)[nH]n12	?	?	nt	89µM*	-10%	-14%
CCOc1ccc(C(c2c(O)cc(C)n(Cc3ccco3)c2=O)N2CCCCC2)cc1 (configuration not stated)	-5%[60.1 µM]	-1%	nt	11%	-18%	-6%
CN(C)c1ccc(/C=C/c2ccnc3ccccc23)cc1N	-16%	nt	nt	79µM*	-11%	nt
CCOC(=O)c1ccc(Cl)c(NC(=O)c2ccc(-c3ccccc3)cc2)c1	-18%	-1%	31%	6%	1%	-5%
CCOC(=O)N1CCC(Nc2ccc3nnc(-c4ccccc4)n3n2)CC1	-6%	?	-3%	17%	-2%	-17%
Cc1cc2c(cc1C)NC(CC(=O)Nc1ccccc1SC(F)(F)F)C(=O)N2 (configuration not stated)	-8%	3%	nt	26%	3%	-3%
COC(=O)c1ccc(NCc2c(O)ccc(O)c2Br)cc1Cl	-4%	nt	50µM*	21%	-20%	-10%
CCOC(=O)c1c(N2C(=O)Nc3cc(Cl)c(Cl)cc3N2O)sc2c1CCCCC2	-26%	50µM*	?	-10%	?	?
O=S(=O)(c1ccc(-c2ccon2)s1)N1CCN(c2ccncc2)CC1	-6%	13%	-10%	40µM*	-7%	-35%
O=C(N/N=C/C(Cl)=C/c1ccc([N+](=O)[O-])cc1)C(=O)Nc1cccc(C(=O)O)c1	12%	?	-6%	?	-17%	50µM*
COc1ccc2c3c(cccc13)C(=O)N(O)C2=O	-18%	35µM*	-14%	1%	0.35µM*	-8%
Cc1ccc(-c2cc(C(=O)N3CCN(c4ccc(F)cc4)CC3)c3ccccc3n2)o1	-21%	28µM*	-19%	35µM*	6%	?
COc1ccc(-c2noc(CSc3nc(N)cc(=O)[nH]3)n2)cc1OC	-1%[60.1 µM]	-28%	nt	1%	-15%	1%
Cc1ccc(-c2csc(=Nc3ccccc3)n2Cc2ccc3c(c2)OCO3)cc1	-2%	9%	nt	-30%	-19%	-3%
Cc1ccc(C)c(CN2C(=O)c3ccccc3S(=O)c3ccc(C(=O)NCc4ccco4)cc32)c1 (configuration not stated)	-24%	1%	nt	-8%	-20%	-4%
COC(=O)c1ccccc1NC(=O)c1ncoc1-c1ccco1	2%[60.1 µM]	2%	nt	-8%	-5%	-11%
CCn1c(CSc2nnc(-c3ccncc3)n2C)nc2cc(C(=O)O)ccc21	-9%	-25%	71µM*	25µM*	?	-23%
COc1ccc(Cc2nn3c(Cn4nnc5ccccc54)nnc3s2)cc1	-11%	35µM*	-14%	?	9%	?
CN(C)CCN1C(=O)c2cccc3cc([N+](=O)[O-])cc(c23)C1=O	?	nt	-21%	79µM*	20µM*	?
Cc1ccc(S(=O)(=O)NN2C(=O)/C(=C/c3ccc(F)cc3)SC2=S)cc1	-11%	4%	?	139%	3%	?
Oc1ccccc1C1=Nc2ncnn2C(c2ccc(F)cc2)C1 (configuration not stated)	-8%	32µM*	?	2%	-16%	?
